Source: PubChem (several laboratories)
An excerpt weighted towards active compounds, which were near 2.5% of everything screened.
AI-2 QS mod = modulates the Vibrio harveyi AI-2 quorum sensing system. activity change, % at 7.5 µM. actives 0.4% (n = 300,000). Vibrio harveyi JMH597 AI-2 luminescence/OD600 ratio, 9 h; stronger effect = lower value; strain lacks LuxN and CqsS sensors; 0 = neutral-control median; in the data active = activity change below about -75%, passing the limit was not always enough; inconclusive = no clear call, values can overlap the other calls;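 note: luminescence divided by OD600 gain over 9 h not by final OD600 alone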
Mot1-301 SUMO = blocks SUMOylation pathway, rescuing yeast Mot1-301 growth; S. cerevisiae Mot1-301 growth rescue, ATP luminescence, 38.5C; percent above DMSO median, 100 means doubled; actives 1% (n = 320,000); AID 2716; growth rescue, % at 18.8 µM;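 active = every valid replicate shows activation above 250% relative to neutral control wells; inactive = the rest, any valid replicate at or below 250%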
ATG4B inh = inhibitors of human ATG4B cysteine protease; Q9Y4P1; ATG4B cleavage of LC3-PLA2, NBD-HPC fluorescence, 1 h; inhibition, % at 8.33 µM; actives 0.51% (n = 340,000); AID 504462; in the data active = inhibition above about 40%
Target sequence (Q9Y4P1 whole entry, looked up): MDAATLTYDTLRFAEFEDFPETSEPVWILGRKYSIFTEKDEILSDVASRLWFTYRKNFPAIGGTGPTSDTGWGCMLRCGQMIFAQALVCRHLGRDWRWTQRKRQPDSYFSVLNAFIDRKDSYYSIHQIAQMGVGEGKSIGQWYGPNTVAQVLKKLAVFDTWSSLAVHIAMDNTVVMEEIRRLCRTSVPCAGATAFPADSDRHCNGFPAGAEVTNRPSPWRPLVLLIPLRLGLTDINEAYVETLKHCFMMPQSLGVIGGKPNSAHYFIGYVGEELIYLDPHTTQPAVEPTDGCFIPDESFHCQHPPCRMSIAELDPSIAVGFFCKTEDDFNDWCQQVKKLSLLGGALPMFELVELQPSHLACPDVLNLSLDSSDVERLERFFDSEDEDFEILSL
Efflux pump mplx = antifungal efflux pump inhibition, Nile Red retention | S. cerevisiae Candida pump triplex | inhibition, % at 10 µM | actives 0.44% (n = 330,000);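 active = plate passing quality check with inhibition over a set limit, or well fluorescence over plate mean plus 4 SD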;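 note: Nile Red retained in pooled yeast measured as flow cytometry median fluorescence; higher means more Nile Red kept so more efflux inhibition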
V-ATPase pH = regulators of yeast V-ATPase proton transport | actives 0.37% (n = 350,000) | response, % at 10 µM | S. cerevisiae, pHLuorin cytosolic pH fluorescence | AID 504577; in the data active = response mostly above about 7.3%, no sharp cut-off; inactive = mostly below about 5.4%; note: actives read high
JMH597 growth = retest: inhibitors of Vibrio harveyi JMH597 growth; shares compounds with AI-2 QS mod; OD600 absorbance, 9 h; lacks LuxN and CqsS sensors; growth inhibition, % at 7.5 µM; actives 1% (n = 750); AID 2726;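 active = every replicate shows growth inhibition above 50%; inconclusive = at least half, but not all, replicates pass that cutoff; inactive = fewer than half of replicates pass it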
BB721 const-QS lum = retest counter-screen: luminescence loss in constitutive-on quorum sensing strain BB721. inhibition, % at 7.5 µM. actives 95% (n = 750). shares compounds with AI-2 QS mod. Vibrio harveyi BB721 luminescence, 9 h;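 active = inhibition above about 80% in every replicate, not just on average, limit read from the data; inconclusive = at least half of replicates past the limit, but not all; inactive = fewer than half of replicates past the limit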
BB721 growth = retest: inhibitors of Vibrio harveyi BB721 growth; OD600 absorbance, 9 h; shares compounds with AI-2 QS mod; actives 3% (n = 750); growth inhibition, % at 7.5 µM;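 active = every replicate shows growth inhibition above 50%; inconclusive = at least half but not all replicates above 50% inhibition; inactive = under half of replicates above 50% inhibition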
JMH597 AI-2 mod = Vibrio harveyi AI-2 signaling luminescence modulation – JMH597 strain, confirmation. actives 97% (n = 750). inhibition, % at 7.5 µM. Vibrio harveyi JMH597 AI-2 quorum sensing luminescence, 9 h; luxN and CqsS knockout, AI-2 only. AID 2736. shares compounds with AI-2 QS mod;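 active = every replicate shows more than 75% inhibition of signal versus neutral control wells; inconclusive = half to three quarters of replicates exceed 75% inhibition; inactive = fewer than half of replicates exceed 75% inhibition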
Numbers stand for hits; i = inactive; ? = inconclusive; nt = no result given.

SMILES	AI-2 QS mod	Mot1-301 SUMO	ATG4B inh	Efflux pump mplx	V-ATPase pH	JMH597 growth	BB721 const-QS lum	BB721 growth	JMH597 AI-2 mod
Cc1ccc2c(c1)C(c1ccncc1)=NNC(c1ccc(F)cc1)=N2	i	i	i	i	i	nt	nt	nt	nt
C=CCNC(=O)C1CCN(S(=O)(=O)c2ccc3ccccc3c2)CC1	-80.9	i	i	i	i	i	i	i	98.9
CC(C)c1ccc(O)c(NC(=O)c2cncc(Br)c2)c1	-94.3	i	i	i	i	i	97.6	i	98.3
O=C(CN1C(=O)c2ccccc2C1=O)Nc1cccc([N+](=O)[O-])c1	-95.1	i	i	i	i	i	99.0	i	99.2
COc1ccc2ccccc2c1/C=N/NC(=O)c1nnn(-c2nonc2N)c1C(C)C	i	i	i	i	i	nt	nt	nt	nt
CCCCc1ccc(NC(=O)CSc2nc3ncccc3[nH]2)cc1	-87.6	i	i	i	i	i	92.7	i	96.3
COc1ccc(C2(C)C(C#N)C(=O)NC(=O)C2C#N)cc1 (stereo not given)	nt	nt	i	nt	i	nt	nt	nt	nt
COC(=O)C1CCCCN1C(=O)c1cc(COc2cccc3cnccc23)on1 (stereo not given)	-90.6	i	nt	i	i	i	91.9	i	95.2
O=C(CC(=O)N/N=C/c1c(Cl)cccc1Cl)NCc1cccnc1	i	i	i	i	i	nt	nt	nt	nt
O=C(Nc1cccc(Cl)c1)OCCOc1ccccc1	-86.7	i	i	i	i	i	91.5	i	92.0
COc1cc(C2C(C#N)=C(C)NC3=C2C(=O)CC(C)(C)C3)ccc1OCCO (stereo not given)	i	i	i	i	i	nt	nt	nt	nt
COc1ccc(CNc2cc(NCCCO)c([N+](=O)[O-])c3nonc23)cc1	i	i	i	i	i	nt	nt	nt	nt
CC1Cc2ccccc2N1C(=O)CN1CCN(S(=O)(=O)c2ccc3c(c2)OCCCO3)CC1 (stereo not given)	nt	nt	nt	nt	i	nt	nt	nt	nt
Cn1c(SCc2ccccn2)nnc1-c1ccccc1	i	i	i	i	i	nt	nt	nt	nt
CCOC(=O)N1CCN(C(=O)c2ccc3c(c2)N(Cc2cc(C)ccc2C)C(=O)c2ccccc2S3=O)CC1 (stereo not given)	i	i	i	i	i	nt	nt	nt	nt
CCOC(=O)CC1CCCCN1C(=O)c1cc(COc2cccc3cnccc23)on1 (stereo not given)	-86.5	i	i	i	i	i	87.6	i	93.3
O=C(NCc1ccccc1)c1cc(-c2cccc(O)c2)on1	-82.0	i	i	i	i	i	88.1	i	91.9
CN(Cc1nccs1)C(=O)c1cc(COc2cccc3cnccc23)on1	-93.9	i	i	i	i	i	97.4	i	98.7
O=C(CN1C(=O)c2ccccc2C1=O)Nc1cccnc1	-81.6	i	i	i	i	i	93.0	i	94.2
CN1C(=O)N(CC(=O)N2CCN(c3ccccc3F)CC2)C(=O)C12CCCCC2	nt	i	i	i	i	nt	nt	nt	nt
Cc1ccc(-c2nc3c(c(=O)[nH]c(=O)n3CC(C)C)n2CC(C)C)cc1[N+](=O)[O-]	i	i	i	i	i	nt	nt	nt	nt
O=C(CNC(=O)c1cccs1)OCc1ccc(Br)cc1	?	i	i	i	i	i	91.0	i	92.5
Cc1cccc(-n2nnc(C(=O)N3CCc4ccccc4C3)c2N)c1	-81.9	i	i	i	i	i	92.4	?	94.7
CCOC(=O)c1ccc(NC(=O)CSc2nc3ncccc3[nH]2)cc1	-91.0	i	i	i	i	i	96.8	i	97.0
O=C(Cc1ccc(Cl)cc1)NCCc1cnc[nH]1	i	i	i	i	i	nt	nt	nt	nt
CCOC(=O)Cn1c(O)c(N=NC(=O)OC)c2ccccc21	i	i	i	i	i	nt	nt	nt	nt
Cc1ccc(NC(=O)C(C)OC(=O)CCC2CCCCC2)cc1 (stereo not given)	i	i	i	i	i	nt	nt	nt	nt
O=C(CCNS(=O)(=O)c1ccccc1)NNC(=O)COc1ccccc1F	nt	i	i	i	i	nt	nt	nt	nt
CC(C)OC(=O)C(=O)NNc1ccccc1	i	i	i	i	i	nt	nt	nt	nt
